Assay results taken from the antibiotic and cytotoxicity screens of Wong et al. (2023).
Out of some 39,000 compounds screened, about 1,500 (3.8%) were called active. The sample holds actives, similar compounds and a random draw of the others, so the mix is not that of the screen.

test system: HSkMC (human skeletal muscle cells); test: cytotoxicity call (relative viability < 0.9); conditions: 10 µM

Compound	cytotoxicity call
C[C@@H]1CN([C@H](C)CO)C(=O)Cc2cc(NC(=O)Nc3ccccc3)ccc2O[C@H]1CN(C)S(C)(=O)=O	inactive
C[N+](C)(CCOc1ccccc1)Cc1ccccc1.O=C(O)c1cc2ccccc2c(Br)c1O	inactive
O=C(O)[C@H](O)c1ccc(F)cc1	inactive
C[C@H]1CN([C@@H](C)CO)C(=O)Cc2cc(NC(=O)Nc3ccc(C(F)(F)F)cc3)ccc2O[C@H]1CN(C)CC1CCCCC1	active
Cc1noc(C)c1NC(=O)N(C)C[C@@H]1Oc2c(NS(C)(=O)=O)cccc2C(=O)N([C@H](C)CO)C[C@H]1C	inactive
O=C(Oc1ccccc1C(=O)O)c1ccccc1O	inactive
COc1ccc(NC(=O)Nc2cccc3c2O[C@H](CN(C)Cc2ccc(-c4ccccc4)cc2)[C@H](C)CN([C@@H](C)CO)C3=O)cc1	inactive
COc1ncc(NC(=O)C2CC2)c(OC)n1	inactive
COc1ccc(S(=O)(=O)Nc2ccc3c(c2)C(=O)N([C@@H](C)CO)C[C@@H](C)[C@@H](CN(C)Cc2ccccc2)OCCCC[C@H](C)O3)cc1	inactive
C[C@@H]1CN([C@H](C)CO)C(=O)c2cc(NC(=O)c3ccncc3)ccc2O[C@@H](C)CCCCO[C@H]1CN(C)C(=O)Nc1cccc2ccccc12	active
COc1ccc2c3c([nH]c2c1)[C@@H](CO)N(C[C@]13CN(Cc2cc(on2)-c2ccccc2)C1)C(=O)Nc1ccc(cc1)F	inactive
CN1C(=O)c2cc(NS(C)(=O)=O)ccc2OC[C@H]2O[C@@H](CC(=O)N3CCOCC3)CC[C@@H]21	inactive
C[C@H]1CN([C@@H](C)CO)S(=O)(=O)c2ccc(C#Cc3ccncc3)cc2O[C@H]1CN(C)S(=O)(=O)c1ccc(F)cc1	inactive
Cc1ccc(S(=O)(=O)N(C)C[C@@H]2OCCCC[C@H](C)Oc3ccc(NC(=O)Cc4ccccc4)cc3C(=O)N([C@@H](C)CO)C[C@H]2C)cc1	inactive
NS(=O)(=O)c1ccccc1	inactive
C[C@@H]1CCCCO[C@@H](CN(C)Cc2ccncc2)[C@@H](C)CN([C@H](C)CO)C(=O)c2cc(NC(=O)Nc3ccc(C(F)(F)F)cc3)ccc2O1	inactive
C[C@@H]1CCCCO[C@@H](CN(C)Cc2ccc(Cl)c(Cl)c2)[C@@H](C)CN([C@@H](C)CO)C(=O)c2cc(NC(=O)Nc3ccc4c(c3)OCO4)ccc2O1	active
Cc1ccc(S(=O)(=O)N(C)C[C@@H]2Oc3ccc(NS(=O)(=O)c4ccc(F)cc4)cc3CC(=O)N([C@@H](C)CO)C[C@@H]2C)cc1	inactive
C[C@H](CO)N1C[C@H](C)[C@H](CN(C)S(=O)(=O)c2ccc(Cl)cc2)Oc2c(NC(=O)Nc3ccc(C(F)(F)F)cc3)cccc2C1=O	inactive
C[C@@H]1CN([C@H](C)CO)C(=O)c2cccc(NC(=O)Nc3ccc(C(F)(F)F)cc3)c2O[C@@H]1CN(C)C(=O)NC1CCCCC1	active
CC(C)NC(=O)Nc1ccc2c(c1)C(=O)N([C@@H](C)CO)C[C@@H](C)[C@H](CN(C)S(=O)(=O)c1cn(C)cn1)OCCCC[C@H](C)O2	inactive
COc1cccc(S(=O)(=O)N[C@H]2CC[C@H](CCn3cc(-c4ccccc4OC)nn3)O[C@H]2CO)c1	inactive

Compound	cytotoxicity call
COc1ccc(NC(=O)N(C)C[C@H]2OCCCC[C@H](C)Oc3ccc(NC(=O)c4ccccc4)cc3C(=O)N([C@H](C)CO)C[C@H]2C)cc1	inactive
C[C@H]1CN([C@@H](C)CO)C(=O)c2cc(NC(=O)Cc3cn(C)c4ccccc34)ccc2O[C@@H]1CN(C)C(=O)Nc1cccc2ccccc12	inactive
Cc1ccc(S(=O)(=O)N(C)C[C@@H]2Oc3cc(Br)ccc3S(=O)(=O)N([C@@H](C)CO)C[C@@H]2C)cc1	inactive
Cc1noc(C)c1NC(=O)Nc1cccc2c1O[C@H](CN(C)Cc1ccc(C(F)(F)F)cc1)[C@H](C)CN([C@H](C)CO)C2=O	inactive
Cc1noc(C)c1NC(=O)Nc1ccc2c(c1)CC(=O)N([C@@H](C)CO)C[C@H](C)[C@H](CN(C)S(=O)(=O)c1cccs1)O2	inactive
CC(=O)N[C@@H](Cc1ccccc1)C(=O)NN	inactive
O=C(C[C@@H]1CC[C@@H]2NC[C@@H](O)COC[C@H]2O1)NCCN1CCCC1	inactive
COC(=O)C1(C)CCCC2(C)c3ccc(O)c(C(C)C)c3CCC12 (centres undefined)	active
COc1cc2c(=O)c(-c3ccc4c(c3)OCO4)coc2c2c1OC(C)(C)C=C2	inactive
CN1CCN(C)C1=O	inactive
C[C@H]1CC=CC[C@H](c2ccc3c(c2)OCO3)NC(=O)[C@@H](Cc2ccccc2)N(C)C(=O)c2ccccc2O1	active
CCOCCCNc1nc2c([nH]1)c(=O)n(C)c(=O)n2C	inactive
C[C@@H]1CCCCO[C@@H](CN(C)S(=O)(=O)c2cccs2)[C@@H](C)CN([C@@H](C)CO)C(=O)c2cc(NC(=O)Nc3ccccc3)ccc2O1	inactive
C[C@H]1CN([C@@H](C)CO)C(=O)c2cc(C#Cc3ccncc3)cnc2O[C@@H]1CN(C)S(=O)(=O)c1ccccc1F	inactive
C=CC[C@@H](CC(=O)N(CCO)Cc1ccccc1)C(=O)NC[C@H](OC(=O)[C@@H](CC=C)Cc1ccc(F)cc1)c1ccccc1	active
C=CCNC(=O)[C@H]1[C@@H]2C(=O)O[C@@H](c3ccccc3)[C@@H](c3ccccc3)N2[C@@H](c2ccc(OCCO)cc2)[C@]12C(=O)Nc1ccc(C#CC3=CCCCC3)cc12	inactive
C[C@@H]1CN([C@H](C)CO)C(=O)c2cc(NS(=O)(=O)c3ccc(Cl)cc3)ccc2O[C@@H](C)CCCCO[C@@H]1CN(C)Cc1ccc(C(F)(F)F)cc1	inactive
c1csc(CNc2ccc(NCc3cccs3)cc2)c1	inactive
C[C@H](CO)N1C[C@H](C)[C@@H](CN(C)Cc2ccc(Oc3ccccc3)cc2)Oc2ccc(NC(=O)Nc3ccccc3)cc2CC1=O	inactive
Cc1cc(C(=O)Nc2cccc3c2O[C@@H](CN(C)Cc2ccc(C(=O)O)cc2)[C@@H](C)CN([C@@H](C)CO)C3=O)n(C)n1	inactive
CC(C)(O)c1ccccc1CCC(SCC1(CC(=O)[O-])CC1)c1cccc(C=Cc2ccc3ccc(Cl)cc3n2)c1.[Na+] (centres undefined)	inactive
COc1ccc(S(=O)(=O)Nc2ccc3c(c2)C(=O)N([C@H](C)CO)C[C@@H](C)[C@H](CN(C)Cc2ccc(Oc4ccccc4)cc2)O3)cc1	inactive

Compound	cytotoxicity call
COc1ccc(NC(=O)Nc2cccc3c2O[C@H](CN(C)Cc2ccc(Oc4ccccc4)cc2)[C@H](C)CN([C@H](C)CO)C3=O)cc1	inactive
C[C@@H]1CN([C@@H](C)CO)C(=O)c2cccc(NC(=O)Nc3ccc4c(c3)OCO4)c2O[C@@H]1CN(C)Cc1ccc(Cl)c(Cl)c1	inactive
COc1ccc(-c2nc(N3CCOCC3)c3sc(CN(C)c4ncc(C(=O)NO)cn4)cc3n2)cn1	active
O=C(C[C@@H]1CC[C@H]2[C@@H](COC[C@@H](O)CN2S(=O)(=O)c2ccccc2)O1)NCCN1CCCC1	inactive
C[C@H]1CN([C@@H](C)CO)C(=O)Cc2cc(NC(=O)Nc3ccc(F)cc3)ccc2O[C@H]1CN(C)CC1CCCCC1	active
C[C@@H]1CCCCO[C@@H](CN(C)S(=O)(=O)c2cn(C)cn2)[C@H](C)CN([C@@H](C)CO)C(=O)c2cc(NS(=O)(=O)c3ccc(F)cc3)ccc2O1	inactive
C[C@@H]1CN([C@@H](C)CO)C(=O)c2cc(-c3cccnc3)cnc2O[C@@H]1CN(C)Cc1ccc(-c2ccccc2)cc1	inactive
C[C@H](CO)N1C[C@H](C)[C@H](CN(C)Cc2ccncc2)Oc2ccc(NC(=O)Nc3ccc(C(F)(F)F)cc3)cc2CC1=O	inactive
C[C@H](O)C#Cc1ccc2c(c1)O[C@H](CN(C)C(=O)Nc1ccccc1)[C@@H](C)CN([C@@H](C)CO)S2(=O)=O	inactive
COc1ccc2c3c(n(c2c1)C)[C@@H](CO)N(Cc1ccccc1)C[C@]13CCN(CC1)C(=O)Nc1cccc(c1)F	inactive
C[C@@H]1CCCCO[C@@H](CN(C)Cc2ccccc2)[C@@H](C)CN([C@@H](C)CO)C(=O)c2cc(NC(=O)Nc3cccc4ccccc34)ccc2O1	inactive
CC[C@H]1OC[C@@H]2CN(C(=O)CN(C)C)CC[C@H]21	inactive
Cc1ccc(S(=O)(=O)Nc2ccc3c(c2)CC(=O)N([C@@H](C)CO)C[C@H](C)[C@H](CN(C)Cc2ccc(Oc4ccccc4)cc2)O3)cc1	active
CCC(=O)Nc1ccc2c(c1)OC[C@@H](C)N(C(=O)CN1CCOCC1)C[C@@H](C)[C@@H](OC)CN(C)C2=O	inactive
Cc1noc(C)c1NC(=O)N(C)C[C@@H]1OCCCC[C@@H](C)Oc2ccc(NC(=O)NC3CCCCC3)cc2C(=O)N([C@@H](C)CO)C[C@H]1C	inactive
CC(C)c1cccc(C(C)C)c1NC(=O)Cc1cccs1	inactive
COc1ccc(CN(C)C[C@@H]2OCCCC[C@H](C)Oc3ccc(NC(=O)NC(C)C)cc3C(=O)N([C@H](C)CO)C[C@H]2C)cc1	inactive
O=C(N[C@H]1CC[C@@H](CCNS(=O)(=O)c2ccc(F)cc2)O[C@H]1CO)C1CC1	inactive
C[C@@H]1CN([C@H](C)CO)C(=O)c2cc(NC(=O)Nc3cccc4ccccc34)ccc2O[C@@H]1CN(C)C(=O)Nc1ccc2c(c1)OCO2	inactive
C[C@@H]1CN([C@H](C)CO)C(=O)Cc2cc(NC(=O)Cn3cnnn3)ccc2O[C@@H]1CN(C)Cc1ccccc1	inactive
